Reference: PubChem BioAssay AID504652 (National Center for Advancing Translational Sciences (NCATS), 2011)
“And” between values parts separate entries of the source, which are not always exact repeats. Equal entries are not always repeated. About 11,000 (3.1%) of roughly 360,000 compounds were called active. Cut-off read from the data, not from the text of the source: active = activity change below about -30%; inactive = the rest. Shown is part of a subset that was picked to be rich in actives. Some structures have more than one record in an assay (separate samples or runs), and their calls can disagree.

Target: D(1A) dopamine receptor (Homo sapiens) (UniProt P21728)
Assay: Antagonist of Human D 1 Dopamine Receptor: qHTS
Conditions: HEK293 TREx D1 cells, calcium flux, dopamine EC80; at 10 µM; stronger effect = lower value
Summary of the method: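 Cells carrying a force-coupled, tetracycline-inducible human D1 receptor report calcium flux. Each well gets a 10 s baseline, compound with 180 s monitoring, then an EC80 dopamine stimulus with a second 180 s kinetic read.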
% is set by controls: 0 for no effect and ±100 for the full control effect.

D(1A) dopamine receptor (Homo sapiens), sequence (P21728 whole entry, looked up): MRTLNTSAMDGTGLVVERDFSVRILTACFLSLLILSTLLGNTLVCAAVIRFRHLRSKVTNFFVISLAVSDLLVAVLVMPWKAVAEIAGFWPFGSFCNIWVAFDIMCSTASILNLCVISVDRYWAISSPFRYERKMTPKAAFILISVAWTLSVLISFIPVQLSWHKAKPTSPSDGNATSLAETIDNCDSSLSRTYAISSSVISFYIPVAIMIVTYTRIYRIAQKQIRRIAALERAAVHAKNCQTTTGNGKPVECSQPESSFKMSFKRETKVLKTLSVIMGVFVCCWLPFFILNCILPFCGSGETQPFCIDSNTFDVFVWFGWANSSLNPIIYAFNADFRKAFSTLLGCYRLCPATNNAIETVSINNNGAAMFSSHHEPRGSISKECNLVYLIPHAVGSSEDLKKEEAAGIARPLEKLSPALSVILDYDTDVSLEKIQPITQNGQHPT

Row | Structure (SMILES) | activity change, negative = inhibition
1 | Cc1ccsc1CN(C(=O)c1oc2ccc(Br)cc2c1C)C1CCS(=O)(=O)C1 (stereo not drawn) | -12.9% (inactive)
2 | CC(Sc1nnc(-c2cccs2)n1C1CC1)C(=O)NCC1CCCO1 (stereo not drawn) | -30.6% (active)
3 | Fc1ccc(Cn2nnnc2C(c2cccs2)N2CCCCCC2)cc1 (stereo not drawn) | -36.7% (active)
4 | COc1ccc(-c2noc(CCC(=O)N(C)c3ccccc3C)n2)cc1 | -13% (inactive)
5 | COC(=O)c1c(C)[nH]c(C(=O)NCCc2ccc(S(N)(=O)=O)cc2)c1C | 2.29% (inactive)
6 | CCOc1ccc(NC(=O)c2cc(S(=O)(=O)N3CCCC3)c[nH]2)cc1 | -12.2% (inactive)
7 | CCOc1cccc2c1N[C@@H](c1ccc(C(=O)O)cc1)[C@H]1CC=C[C@@H]21 | -19.7% (inactive)
8 | COc1cccc(CN2CCc3nc(SCC(=O)Nc4ccccc4)[nH]c(=O)c3C2)c1 | 3.64% (inactive)
9 | CCCc1ccc(OCc2ccc(C(=O)N/N=C/c3cccc([N+](=O)[O-])c3)o2)c(OC)c1 | -9.05% (inactive)
10 | COc1ccc(OC)c(NC(=O)CSC2=Nc3ccccc3C3=NC(CC(=O)NCc4ccc(F)cc4)C(=O)N23)c1 (stereo not drawn) | 2.28% (inactive)
11 | Cc1ccc2cccc(NC(=O)C(C)Oc3ccc(C)c(C)c3)c2n1 (stereo not drawn) | -2.12% (inactive)
12 | COc1ccc(C2SCCN2S(=O)(=O)c2ccccc2)cc1OC (stereo not drawn) | -1.77% (inactive)
13 | CCc1nn(CCCN2CCN(c3cccc(Cl)c3)CC2)c(=O)n1CCOc1ccccc1 | -25.8% (inactive) and -41.5% (active)
14 | c1ccc(-c2csc(N3CCc4ccccc4C3)n2)cc1 | 4.74% (inactive)
15 | CCOC(=O)CSc1nnc(NC(=O)c2cccc(S(=O)(=O)N3CCCC3)c2)s1 | -6.95% (inactive)
16 | Cc1ccc(C(=O)N/C(=C/c2cccs2)C(=O)NCC2CCCO2)cc1 (stereo not drawn) | -5.41% (inactive)
17 | COc1cccc(C(c2c(O)cc(C)n(Cc3ccco3)c2=O)N2CCN(c3ccccc3)CC2)c1 (stereo not drawn) | 4.67% (inactive)
18 | CCOc1ccc(NC(=O)C(=O)NCCc2csc3nc(-c4ccccc4F)nn23)cc1 | -3.3% (inactive)
19 | COc1cc(NS(=O)(=O)c2ccc(NC(=O)CN3C(=O)c4ccccc4C3=O)cc2)ncn1 | 11.7% (inactive)
20 | Cc1cc(C)nc(NC(=O)/C=C/c2ccc(Cl)cc2)n1 | 4.01% (inactive)
21 | CCC(=O)NC(NCC1CCCO1)C(Cl)(Cl)Cl (stereo not drawn) | -13.3% (inactive)
22 | COc1ccc(NC2CC(=O)N(C)C2=O)cc1 (stereo not drawn) | -35.8% (active)

Row | Structure (SMILES) | activity change, negative = inhibition
23 | Brc1ccc(-c2csc(N/N=C/c3cccnc3)n2)cc1 | -16.3% (inactive)
24 | CC(C)(C)c1ccc(C(CC(=O)O)NS(=O)(=O)Cc2ccccc2)cc1 (stereo not drawn) | -2.49% (inactive)
25 | COc1ccc(O)c(C(=O)c2cnc3c(c2)c(-c2ccc(F)cc2)c(C#N)c(=O)n3C)c1 | 0.727% (inactive)
26 | CCCCn1cc(S(=O)(=O)c2ccc(OCC)cc2)c(=O)c2cc(OC)c(OC)cc21 | 4.22% (inactive)
27 | Cc1ccc2oc(=O)c3cnn(CC(=O)NCc4ccccc4Cl)c3c2c1 | 1.96% (inactive)
28 | CC(Sc1nn(-c2ccc(Cl)cc2)c(=S)s1)C(=O)NCC1CCCO1 (stereo not drawn) | -0.972% (inactive)
29 | Cc1c(Cl)cccc1NC(=O)CCS(=O)(=O)c1ccc2c(c1)oc(=O)n2C | -0.334% (inactive)
30 | O=C(CSc1n[nH]c(-c2cccnc2)n1)Nc1ccc(Cl)cc1 | 24.7% (inactive)
31 | CCOc1ccccc1NC(=O)Cn1nnc(C(=O)Nc2ccc(C)c(C)c2)c1N | 6.21% (inactive)
32 | O=S(=O)(c1ccc2c(c1)OCCO2)N1CCN(S(=O)(=O)c2cc(F)ccc2F)CC1 | -3.7% (inactive)
33 | Cc1ccc(Cn2c(=O)n(-c3ccc(C)cc3)c(=O)c3c2c2cc(C)ccc2n3C)cc1 | -3.86% (inactive)
34 | Cc1ccc(-c2nc(Cn3c(=O)cc(-c4ccccc4)c4c(C)nn(C)c43)c(C)o2)cc1 | 12% (inactive)
35 | COc1cc(NC(=O)c2cc([N+](=O)[O-])ccc2Br)ccc1NC(=O)c1ccco1 | -45.2% (active)
36 | NC(=O)c1ccc(NC(=O)COC(=O)c2ccc([N+](=O)[O-])cc2)cc1 | 1.67% (inactive)
37 | CCCCN(CCCNC(=O)c1cc(Nc2ccccc2OC)nc2ccccc12)c1ccccc1 | -1.02% (inactive)
38 | COc1ccc(OC)c(-c2csc(-c3c(N)c(C(=O)c4ccccc4)n4ccccc34)n2)c1 | -9.07% (inactive)
39 | CCCOc1ccc(-c2cccc(NS(=O)(=O)c3ccccc3)c2)nn1 | -24.2% (inactive)
40 | CCOc1cc2[nH]c(=O)n(Cc3ccc(C(=O)NCCN(CC)CC)cc3)c(=O)c2cc1OCC | 5.18% (inactive)
41 | Cc1cc(C)cc(NC(=O)CSc2nc3nccnc3c(=O)n2CCc2c[nH]c3ccccc23)c1 | 1.93% (inactive)
42 | COc1cc(NC(=O)c2nn(-c3ccc(C)cc3)c(=O)c3c2c2ccccc2n3C)cc(OC)c1OC | -20.1% (inactive)
43 | COc1ccc(/C(N)=N/OC(=O)CCCc2ccccc2)cc1 | -50.3% (active)
